These sequences were tested against FZR1 (assay: pooled miR-30 sensor sort-seq; sequence = guide strand). Settings: shRNA.
Sequence AACATGGACAGCTTCTTCCCTG has a sensor-assay potency score (higher = more potent) of -0.261.
Work on TTTGTCGAACGGGTTTTGCTAA yielded a sensor-assay potency score (higher = more potent) of -0.856.
Work on TTCTGTGAGTAGCCGTGCGTGC yielded a sensor-assay potency score (higher = more potent) of -1.08.
TTGCACACTTGGGAGCCCGTGT showed a sensor-assay potency score (higher = more potent) of -0.748.
Work on TCATTCTGGATGACGATCTGGC yielded a sensor-assay potency score (higher = more potent) of 0.47.
TGAGAGGTCACAGAGCCGCGTC was tested, and the sensor-assay potency score (higher = more potent) was -0.649.
For TTCTCATTCTCGTTAATCCTGT, the sensor-assay potency score (higher = more potent) was -0.581.
For TCTGTGGACCACTTGAGCCCGC, the sensor-assay potency score (higher = more potent) was -0.976.
In the case of TCTGGTTCTGTGAGTAGCCGTG, the sensor-assay potency score (higher = more potent) is reported as -0.152.
For TACACTGCAGTGGTTGTCCTGT, the sensor-assay potency score (higher = more potent) was -0.434.
In the case of TGAGACTCCAGGATCCTCCAGG, the sensor-assay potency score (higher = more potent) is reported as -0.492.

The sequences below were run against GAA in the same assay as above. Settings: shRNA.
TAAACTGCAGGATTTCTGGCAC showed a sensor-assay potency score (higher = more potent) of -0.0629.
AATCTTATTAACACAGAGCAGC gave a sensor-assay potency score (higher = more potent) of -1.53.
Sequence TTCATGTCAATCCACATGCCGT has a sensor-assay potency score (higher = more potent) of -0.999.
In the case of TAGTCCAGGTCGTTCCACTGGA, the sensor-assay potency score (higher = more potent) is reported as -0.244.
Work on TTTGCAGGGATGTAGCAACAGC yielded a sensor-assay potency score (higher = more potent) of -1.16.
TTAAACTGCAGGATTTCTGGCA gave a sensor-assay potency score (higher = more potent) of 0.151.
TTGTTGAACGTGAAGTCCCTCC gave a sensor-assay potency score (higher = more potent) of 0.0246.
TCCTCGGAGAACTCCACGCTGT gave a sensor-assay potency score (higher = more potent) of -1.76.
Work on TTGATCGTGAAGTGGAGGCGGT yielded a sensor-assay potency score (higher = more potent) of -0.412.
Work on TACTGCTGCACCACGCTCTTGG yielded a sensor-assay potency score (higher = more potent) of 0.362.
For TAGAGGTTCGCACCGGGCGTGG, the sensor-assay potency score (higher = more potent) was -1.37.
TTTAGAATCTCCCAAGTCCTGT was tested, and the sensor-assay potency score (higher = more potent) was 0.11.
TTAAGATTTAGAATCTCCCAAG was tested, and the sensor-assay potency score (higher = more potent) was -0.492.
Sequence TTAGCTGGATCTTTGATCGTGA has a sensor-assay potency score (higher = more potent) of 0.689.
TTCACGATCGTGTTATTCCTGG gave a sensor-assay potency score (higher = more potent) of -0.238.
TACAATCTTATTAACACAGAGC gave a sensor-assay potency score (higher = more potent) of -0.86.
For TTGAACGTGAAGTCCCTCCGGG, the sensor-assay potency score (higher = more potent) was 0.671.
For TTGGTGTCGGGGCTGTAGGTGA, the sensor-assay potency score (higher = more potent) was -0.824.
With TAACACAGAGCAGCCCTCCAGG the sensor-assay potency score (higher = more potent) was -0.565.
For TGAACGTGAAGTCCCTCCGGGA, the sensor-assay potency score (higher = more potent) was -0.701.
Sequence TTGTGGTTCCGCATGAAGGGGT has a sensor-assay potency score (higher = more potent) of -0.144.
In the case of TTTGATCGTGAAGTGGAGGCGG, the sensor-assay potency score (higher = more potent) is reported as 0.187.
TTCTCCAGCTTGTAGCTGGGGT was tested, and the sensor-assay potency score (higher = more potent) was -0.57.
Work on TTGTGCAGGTTGTAGTGTGTGG yielded a sensor-assay potency score (higher = more potent) of -0.0928.

Each sequence was assayed against GAB3 in the same assay as above. Settings: shRNA.
For TTGCAGACCTGACTGATGCTGT, the sensor-assay potency score (higher = more potent) was 0.324.
Work on TTTCGATGTAGCTTTCTTCGTC yielded a sensor-assay potency score (higher = more potent) of 0.694.
TTTCCTTGAATCGTTATGCTTT was tested, and the sensor-assay potency score (higher = more potent) was 0.221.
With TTGCTGGAGTGCTTGTTCCTGT the sensor-assay potency score (higher = more potent) was -0.331.
TTGAGATCTCTATTCACTGGGG gave a sensor-assay potency score (higher = more potent) of 0.467.

Source: the OligoGym collection
Note: reference of the scale not given here.
